Shown are actives, neighbours in structure and some others; about 2.8% of the full set was active somewhere.
D3 ag: qHTS of D3 Dopamine Receptor Agonist: qHTS; D(3) dopamine receptor (Homo sapiens), P35462; D3R DiscoveRx beta-arrestin cells, luminescence, 90 min; max activation, %; 410,000 tested, 0.58% active; AID 652048, 2013; in the data active = max activation above about 30%; note: 0% is about no effect
Target sequence (P35462 whole entry, looked up): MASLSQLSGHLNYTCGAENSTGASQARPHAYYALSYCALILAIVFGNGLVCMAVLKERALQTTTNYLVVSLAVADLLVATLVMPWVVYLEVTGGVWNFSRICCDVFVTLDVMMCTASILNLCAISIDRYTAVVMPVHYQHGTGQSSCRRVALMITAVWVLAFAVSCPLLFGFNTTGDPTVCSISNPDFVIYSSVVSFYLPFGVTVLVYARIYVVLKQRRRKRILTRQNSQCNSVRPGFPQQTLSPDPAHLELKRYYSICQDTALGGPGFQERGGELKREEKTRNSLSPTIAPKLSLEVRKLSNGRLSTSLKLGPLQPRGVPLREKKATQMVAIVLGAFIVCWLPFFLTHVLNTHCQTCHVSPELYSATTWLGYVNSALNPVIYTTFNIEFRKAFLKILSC
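Agonist mode: compounds and dopamine controls were applied to plated cells for 90 min at 37 degrees C after an overnight attachment at 1500 cells/well. Luminescent read-out followed 30 - 60 minutes at room temperature with DiscoveRx detection reagent.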
B2AR arrestin: qHTS assay of beta-arrestin-biased ligands of beta2-adrenergic receptor. 330,000 tested, 0.02% active. Beta-2 adrenergic receptor (Homo sapiens), P07550. Potency, µM (series often up to 46.1 µM), without a hit: at the top dose activation, usual class: activators. beta-arrestin recruitment to beta2AR, cell-based reporter; active = well fitted activation curve with a large enough effect; inconclusive = small, poorly fitted or top-dose-only effect;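 note: potency is the fitted concentration of half-maximal effect; 0% = DMSO controls and full agonism = EC100 isoproterenol or metaproterenol; nearly all actives have a fitted effect of over 65% in size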
DRD3 antagonist: qHTS of D3 Dopamine Receptor Antagonist: qHTS; max response, negative = inhibition, %; D(3) dopamine receptor (Homo sapiens), P35462; 360,000 tested, 2.5% active; D3R cells, DiscoveRx beta-arrestin luminescence, antagonist mode; active compounds read low; in the data active = max response below about -50%; inconclusive = no clear call, values can overlap the other calls; note: % is set by controls: 0 for no effect and ±100 for the full control effect
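Cells expressing the human receptor were seeded at 1500 cells/well, incubated overnight at 37 degrees C in 5% CO2, then exposed to library compounds with dopamine controls for 90 minutes at 37 degrees C before luminescent detection.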
Giardia killer: Small Molecules that selectively kill Giardia lamblia: qHTS; 340,000 tested, 0.15% active; Giardia lamblia trophozoite viability; activity change, % at 7.66 µM, hits read low; in the data active = activity change below about -80%; inconclusive = between about -30% and that limit;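 note: parasites exposed to compound for two days anaerobically before the ATP read; % is set by controls: 0 for no effect and ±100 for the full control effect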
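Each well holds 100 Giardia trophozoites and compound. After two days (48 hrs) at 37 deg C in anaerobic conditions, ATP is quantified by luminescence.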
Numbers without * were called inactive; ? = inconclusive; nt = not tested or not shown; ! = repeats disagree.

SMILES | D3 ag | B2AR arrestin | DRD3 antagonist | Giardia killer
CCOc1ccc(-n2c(SCc3ccccc3)nc3c([nH]c4ccccc43)c2=O)cc1 | -8.7 | nt | nt | nt
Cc1ccc(S(=O)(=O)N/N=C\c2cccnc2)cc1 | 4.6 | -0.2% | -7.1 | -1.0
Cc1ccc(C(=O)Nc2nnc(-c3ccncc3)o2)cc1 | -3.3 | 8.0% | 4.8 | -3.4
Cc1nn(-c2ccc(C(=O)O)cc2)c(C)c1Cl | 5.3 | 0.2% | 13.9 | -17.9
O=C(CCN1C(=O)C2C3C=CC(C4CC34)C2C1=O)Oc1cccc2cccnc12 (stereo unspecified) | -51.5 | -0.1% | -67.7* | -2.2
O=C(C(=Cc1ccc(F)cc1)C(=O)c1ccccc1)c1ccccc1 | -8.0 | nt | -61.5* | nt
CC(C)(C)c1ccc(/C=N/N2CCN(c3ccccn3)CC2)cc1 | 30.3* | -1.1% | -5.7 | -6.1
COc1cc2c(C(=O)N3CCN(c4ccc(C)cc4)C(C)C3)cn(CC(C)C)c(=O)c2cc1OC (stereo unspecified) | 5.1 | nt | nt | nt
CC(C)(C)c1nc(CN2CCOCC2)ccc1O | -3.2 | -0.3% | -18.1 | 1.9
CC1(C(=O)NS(=O)(=O)c2ccc(Cl)cc2)CCN1C(=O)CCc1ccc(Cl)cc1Cl (stereo unspecified) | -15.1 | nt | -52.0* | nt
CSc1ccccc1C(=O)C1CCCN(Cc2cnn(-c3ccccc3)c2)C1 (stereo unspecified) | -16.9 | -0.4% | -76.4* | 18.2
O=C(NNC1=C(C(=O)C(F)(F)F)CCC1)c1ccccc1O | -2.3 | -0.4% | ? | -19.6
CCN1CCN(CCC(=O)Nc2ccccc2OC)CC1 | -5.2 | 0.0% | ? | 5.1
N#C/C(=C\c1ccc(N2CCOCC2)o1)C(=O)NCC1CCCO1 (stereo unspecified) | -0.9 | -0.1% | -82.0* | 6.0
O=C(C(=Cc1ccc(F)cc1)c1ccccc1)c1ccc(O)cc1 | 2.6 | nt | 18.9 | -8.4
O=C1CCN(Cc2ccccc2)CCN1[C@H](CO)c1ccccc1 | -8.7 | 0.4% | -50.7* | 5.9
CC1(C)CC(CC(=O)NC(=S)Nc2ccc([N+](=O)[O-])cc2)C(=O)O1 (stereo unspecified) | -13.9 | 0.0% | -82.7* | 17.4
CCCCN(CC)CCCNC(=O)c1cc2c(-c3ccc(OC)c(OC)c3)nn(C)c2s1 | -22.3 | -0.8% | -97.9* | -10.1
COc1ccc(NC(=O)c2cc([N+](=O)[O-])ccc2O)cc1 | 1.6 | 0.1% | 14.9 | -89.5*
OC(COCC1COc2ccccc2O1)CN1CCc2ccccc2C1 (stereo unspecified) | -0.9 | 0.0% | 14.4 | 4.2
CC(=O)Nc1ccc(S(=O)(=O)NN=Cc2ccc(Cl)c(Cl)c2)cc1 | 11.0 | nt | -70.6* | -25.5
Cc1ccc(S(=O)(=O)Nc2ccc3c(c2)nc2n3CCN(Cc3ccccc3)C2)cc1 | -26.5 | -0.1% | -51.3* | -9.6
COc1ccc(-c2noc(CCC(=O)NCCCN3CCN(c4ccccc4F)CC3)n2)cc1 | -13.0 | 0.0% | -94.9* | -7.0
Cc1c(OCC(=O)N[C@@H](Cc2ccccc2)C(=O)O)ccc2c1oc(=O)c1ccccc12 | 31.0* | -0.5% | 9.3 | -1.8
Cc1ccc2c(c1)C(CCN)C(=O)N2Cc1ccccc1 (stereo unspecified) | -30.4 | 0.1% | -105.9* | 1.7
SMILES | D3 ag | B2AR arrestin | DRD3 antagonist | Giardia killer
O=C1CC(c2ccccc2)Cc2[nH]c(=O)c(C(=O)Nc3ccc(OC(F)(F)F)cc3)cc21 (stereo unspecified) | -6.6 | nt | nt | nt
O=C(C1CCCN(S(=O)(=O)c2cccc3nsnc23)C1)N1CCN(c2cccc(Cl)c2)CC1 (stereo unspecified) | 32.2* | nt | nt | nt
O=C(COC(=O)c1ccccc1Cl)Nc1cccnc1Cl | -3.3 | -0.5% | -6.2 | 24.7
Cc1noc(NS(=O)(=O)c2ccc(NC(=O)C(Cl)(Cl)Cl)cc2)c1C | 0.2 | -0.4% | -1.3 | -7.0
CCC(=O)NC(c1ccc([N+](=O)[O-])cc1)c1c(O)ccc2ccccc12 (stereo unspecified) | -6.7 | 1.7% | -27.7 | -2.2
O=C(C1=C[C@@H](c2csc3ccccc23)C[C@@H](OCc2ccc(CO)cc2)O1)N1CCN(Cc2ccccc2)CC1 | -7.3 | 0.4% | -52.6* | -15.6
COc1cccc(C(=O)N2CCN(C3CCCCC3)CC2)c1 | -11.8 | -0.8% | -11.8 | 17.7
NC(=O)C1CCN(C(=O)Cn2c(-c3cccs3)cc3ccccc32)CC1 | -5.1 | nt | nt | nt
COc1ccc(-c2nc3cnccn3c2NCc2ccccc2)cc1SC1CCCCC1 | 40.4* | -0.7% | 97.0 | 25.4
COc1cc(/C=C2\SC(=O)N(CC(=O)Nc3ccccc3F)C2=O)cc(Cl)c1O | 58.5* | -1.1% | 153.9 | 7.8
CCOC(=O)C1=CN(Cc2cccc(F)c2)S(=O)(=O)NC1c1ccc2ccccc2c1 (stereo unspecified) | -17.5 | 0.3% | -58.8* | 13.2
COc1cccc(CCn2c(N)cc(=O)[nH]c2=S)c1OC | nt | nt | nt | 3.6
COc1ccc(Cn2c(CCC(=O)Nc3cc(OC)c(OC)c(OC)c3)nc3cccnc32)cc1 | -11.8 | nt | nt | nt
CCOc1ccc(NC(=O)Cn2c(=O)n(Cc3ccccc3)c(=O)c3c4c(sc32)CN(C(C)=O)CC4)cc1 | -12.6 | nt | nt | nt
CC(O)(c1cccc(F)c1)c1nc(-c2ccccc2)cs1 (stereo unspecified) | -12.1 | nt | -89.1* | nt
COC(=O)c1ccc(/C=C/c2ccc3cccc(OC(C)=O)c3n2)cc1 | -15.6 | 1.0% | -64.2* | -0.4
COc1ccc(N(CC(=O)N2CCN(Cc3ccccc3)CC2)S(C)(=O)=O)c(OC)c1 | -7.4 | -2.0% | -1.9 | -0.6
CCC(=O)N1CCN(c2ccc(NC(=O)c3ccc(C#N)cc3F)cc2Cl)CC1 | 17.2 | -0.2% | 6.3 | ?
Cc1ccccc1NC(=O)Cc1nc(COC(=O)c2ccc(S(C)(=O)=O)c([N+](=O)[O-])c2)cs1 | -5.3 | -0.3% | -72.8* | 8.1
N#Cc1ccccc1NC(=O)CSc1ncn[nH]1 | -16.5 | nt | nt | nt
CC(C)Cn1cc(C(=O)NCCCN2CCC(C)CC2)c2c3ccccc3n(C)c2c1=O | -42.0 | nt | -83.2* | 7.8
CCOC(=O)c1cc(OC(=O)c2cccc(F)c2)n(-c2ccccc2)n1 | 2.7 | nt | nt | nt
CCCCn1nc(NC(=O)c2cccc(Cl)c2)c2cc3cccc(C)c3nc21 | -9.5 | nt | nt | nt
COc1cc(CN(C(=O)c2ccc(OC(C)C)cc2)c2ccccn2)cc(OC)c1OC | -5.2 | nt | nt | nt
O=C1C2C(C(=O)N1/N=C/c1cc([N+](=O)[O-])c(O)cc1O)C1C=CC2C12CC2 (stereo unspecified) | -2.5 | -0.1% | ? | -10.4
SMILES | D3 ag | B2AR arrestin | DRD3 antagonist | Giardia killer
COc1ccc(C(CC(=O)Nc2ccc(F)c(Cl)c2)N2Cc3ccccc3C2=O)cc1OC (stereo unspecified) | -15.9 | nt | nt | nt
CCN(CC)S(=O)(=O)c1cc(OC)ccc1N=Nc1ccc(O)c2ncccc12 | -6.9 | -0.6% | -108.4* | -5.4
N#C/C(=C/c1ccc(N2CCCCCC2)o1)c1ccc(Cl)cc1 | -25.9 | -0.8% | -64.1* | 12.0
Cc1ccc(NC(=O)c2ccc(NCCCN3CCOCC3)c([N+](=O)[O-])c2)cc1Cl | -14.5 | -0.4% | -50.7* | 4.1
c1ccc(C(c2ccccc2)c2noc(CN3CCC(c4ccncc4)CC3)n2)cc1 | 52.4* | 0.5% | -21.7 | 28.2
CCOC(=O)c1c(-c2ccccc2)csc1NC(=O)c1cccc(N2C(=O)CCC2=O)c1 | 61.7* | 0.3% | 43.7 | -3.5
CC(=O)N1c2ccccc2C(=O)C1N1CCN(c2cccc(C)c2C)CC1 (stereo unspecified) | 4.7 | nt | nt | nt

Assay outcomes as filed in PubChem BioAssay.
